# Assay outcomes: PubChem, NMMLSC
# This is a sample that favours compounds with a hit; in the whole collection about 1.1% have one here.
# MEP2 TOR yeast = modulators of MEP2-GFP levels in yeast, primary screen, S. cerevisiae, multiplex flow cytometry, MLPCN library; S. cerevisiae MEP2-GFP strain, 3 h; 100% = DMSO control level; GFP response vs DMSO, % at 10 µM; 330,000 compounds, 0.51% hits; AID 2016, 2009;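 active means GFP response versus DMSO above a set limit, roughly screen mean plus 3 SD, cut at about 180% in these data; inconclusive means fewer than 70 cells counted for a yeast strain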;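 further: median GFP fluorescence of the barcode-gated MEP2-GFP cells per well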
# LAP4-GFP MLPCN = modulators of LAP4-GFP expression in yeast, primary screen, S. cerevisiae, multiplex flow cytometry, MLPCN library | 3 h; median GFP as percent of DMSO wells | GFP response vs DMSO, % at 10 µM | 320,000 compounds, 0.34% hits;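 active means GFP response vs DMSO above a set limit, about the screen mean plus 3 SD, cut at about 150% in these data; inconclusive means under 70 cell events counted for the yeast strain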
# VLA-4 inh = inhibition in human VLA-4 binding assay, primary screen, VLA-4 allosteric modulator project, MLPCN library, flow cytometry, VLA-4 expressing cells. Integrin alpha-4 (Homo sapiens), P13612. ligand binding flow cytometry. inhibition, % (about 7 µM as worked out from the volumes in the protocol). 330,000 compounds, 0.2% hits; in the data active means inhibition above about 50%
# CIT2-GFP yeast = modulators of CIT2-GFP expression in yeast, primary screen, S. cerevisiae, GFP fusion, multiplex flow cytometry, MLPCN library; S. cerevisiae CIT2-GFP strain, 3 h; 100 means same as DMSO wells; GFP response vs DMSO, % at 10 µM; 320,000 compounds, 0.065% hits; AID 2029, 2009;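 active means GFP response relative to DMSO above a set limit, near the screen mean plus 3 SD, cut at about 150% in these data; inconclusive means Fewer than 70 cells measured for a yeast strain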;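 further: ratio of well median GFP fluorescence to mean of DMSO wells on the plate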
# RPL19A-GFP yeast = RPL19A-GFP expression modulators in yeast, primary screen, cell-based, S. cerevisiae, multiplex flow cytometry, MLPCN | 330,000 compounds, 0.3% hits | AID 2025, 2009 | S. cerevisiae RPL19A-GFP strain, 3 h; hits give low values | percent response vs DMSO, % at 10 µM;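 active means percent response vs DMSO below 50%; inconclusive means fewer than 70 events counted for the yeast strain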;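 further: median channel GFP fluorescence of the barcoded RPL19A-GFP strain; ratio of sample median GFP to plate DMSO average so 100% = DMSO; lower means less RPL19A-GFP as with rapamycin TOR inhibition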
# AGP1-GFP MLPCN = modulators of AGP1-GFP expression in yeast TOR pathway, primary screen, cell-based, multiplex flow cytometry, S. cerevisiae, MLPCN library; AID 2066, 2009; 320,000 compounds, 0.02% hits; 3 h; GFP as percent of DMSO wells; GFP response vs DMSO, % at 10 µM;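 active means GFP response relative to DMSO above a set limit, near screen average plus 3 SD, cut at about 150% in these data; inconclusive means fewer than 70 cells counted for the yeast strain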;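 further: median GFP channel fluorescence of the gated AGP1 strain per well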
# * hit, by the source's call; i = inactive; u = inconclusive; x = no result given; [ ] = another dose, or the depositor's remark.
SMILES,MEP2 TOR yeast,LAP4-GFP MLPCN,VLA-4 inh,CIT2-GFP yeast,RPL19A-GFP yeast,AGP1-GFP MLPCN
COc1ccc(OC)c2c1C(=O)C(Cl)=C(Cl)C2=O,291*[may fluoresce violet],150,-36,u,44*[may fluoresce violet],14
Cc1ccc(-c2onc3ccc(C4(C)OCCO4)cc23)cc1,217*[may fluoresce violet],91,10,u,46*[may fluoresce violet],u
Cc1ccc(-n2c(=O)c(C#N)cc3c(=O)n4cccc(C)c4nc32)cc1,150,83,3,u,42*[may fluoresce violet],22
CCN(CC)c1ccc(/C=C/c2nc3ccccc3s2)cc1,206*,145,-152,149,111,102
O=C(Cc1ncon1)Nc1ccc(F)c(F)c1F,185*[may fluoresce violet],84,-19,u,33*[may fluoresce violet],u
Cc1cccc(N=c2oc3cc(O)ccc3cc2C(N)=O)c1,124,102,26,95,40*,97
O=C(O)CCC(=O)OCC1CCCCC1,96,172*,-4,101,109,83
Cc1cccc(OCCCC(=O)Nc2ccc(N3CCCCC3)cc2)c1,112,106,9,107,102,107
O=C(COc1ccc(Br)cc1)Nc1ccc([N+](=O)[O-])cn1,250*[may fluoresce violet],97,2,u,60,x
COc1cc(/C=C(\C#N)C(=O)N2CCOCC2)cc(Br)c1O,90,98,29,92,97,93
Cc1ccc(N(C(=O)c2snc(C(N)=O)c2N)C(C(=O)NCc2ccccc2)c2ccncc2)c(C)c1 (configuration not stated),210*[may fluoresce violet],58,-1,u,38*[may fluoresce violet],u
O=[N+]([O-])c1cc(Cl)cc(/C=N/NC(=S)Nc2ccc(S(=O)(=O)N3CCOCC3)cc2)c1O,103,108,7,107,106,96
CCCC(c1nnnn1CC(=O)OCC)N(Cc1cc2c(C)cc(C)cc2[nH]c1=O)C1CCCC1 (configuration not stated),181*[may fluoresce violet],88,5,u,58,24
O=S(=O)(c1cccc(Cn2nnc(-c3ccccc3)n2)c1)N1CCOCC1,96,88,2,83,97,85
Cc1[nH]c(C)c(S(=O)(=O)N2CCN(c3ccccc3)CC2)c1C(=O)N1CCCCC1,509*[may fluoresce violet],116,-3,u,47*[may fluoresce violet],u
O=C1CCC(C(=O)N2CCCCCC2)CN1CCc1ccc(Cl)cc1 (configuration not stated),94,91,-1,98,97,95
O=C(O)c1ccc(-c2ccc(/C=c3/sc4nc5ccccc5n4c3=O)o2)cc1Cl,783*[may fluoresce violet],62,-54,u,28*[may fluoresce violet],u
N#C/C(=C\c1ccc(N2CCOCC2)o1)c1nc2ccccc2[nH]1,139,128,-40,125,103,111
COc1ccccc1CNC(=O)CN1NS(=O)(=O)c2ccccc2C1=O,100,94,-5,95,101,97
COc1ccccc1N1CCN(CC(O)c2ccccc2)CC1 (configuration not stated),290*[may fluoresce violet],79,9,u,46*[may fluoresce violet],u
COC(=O)C1CCN(c2ccc([N+](=O)[O-])cc2)CC1,95,102,-6,96,94,97
O=S(=O)(c1ccc(NC(=S)N/N=C/c2cccc(Oc3ccccc3)c2)cc1)N1CCOCC1,165,127,i,170*,113,111
COc1ccc(C(=O)NCC(=O)OCCOc2ccc(Cl)cc2)cc1OC,97,91,0,103,101,102
